# This is a sample that favours compounds with a hit; in the whole collection about 14% have one here.
# Pf growth 96h: Primary qHTS for delayed death inhibitors of the malarial parasite plastid, 96 hour incubation | P. falciparum luciferase reporter growth, 96 h | Potency, µM (titrated, usually from 28.7 µM), for inactives: at the top dose activity change, negative = inhibition, usual class: inhibitors | 320,000 tested, 6.9% active; note: potency is the fitted concentration of half-maximal effect
#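 Luminescence readout: decreased luciferase signal marks inhibited growth of reporter-expressing P. falciparum in infected red cells (2% hematocrit, 0.05% parasitemia final), exposed to compound two generations (96 h, 37 C, 5% CO2).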
# Sm TGR inh: qHTS Assay for the Inhibitors of Schistosoma Mansoni Peroxiredoxins; Schistosoma mansoni thioredoxin glutathione reductase (TGR), Q962Y6; purified TGR, DTNB reduction, TNB absorbance 405 nm; Potency, µM (series often up to 114 µM), for the others: at the highest dose activity change, negative = inhibition, actives largely listed as inhibitors; 360,000 tested, 3% active; AID 485364, 2010; note: potency is the fitted concentration of half-maximal effect; nearly all actives have a fitted effect of over 60% in size
#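 First, TGR (20 nM dispensed) and NADPH were mixed with compound. Second, a 15 min room-temperature incubation followed. Third, further NADPH and then DTNB were added to start the reaction. Finally, TNB absorbance was monitored kinetically.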
# HCMV inh: qHTS Assay for inhibitors of the human cytomegalovirus (HCMV); HFF cells, HCMV-luciferase reporter, 72 h; hits give low values; activity change, negative = inhibition, % at 57.5 µM; 410,000 tested, 4.5% active; AID 1259415, 2018; in the data active = activity change below about -60%; inconclusive = no clear call, values can overlap the other calls; inactive = above about -39%
#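 Compounds were evaluated in HFFs infected with an HCMV luciferase reporter virus (MOI 1 PFU/cell). Luciferase in lysates collected 72 h post infection served as the replication measure.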
# FBPA Giardia inh: qHTS Assay for Inhibitors of Fructose-1,6-bisphosphate Aldolase from Giardia Lamblia; purified Giardia FBPA; A8B2U2; Potency, µM (doses to about 59.6 µM), for inactives: at the top dose activity, negative = inhibition, usual class: inhibitors; 290,000 tested, 0.71% active; AID 2451, 2010; note: potency is the fitted concentration of half-maximal effect; nearly all actives have a fitted effect of over 55% in size
# Target sequence (A8B2U2 whole entry, looked up): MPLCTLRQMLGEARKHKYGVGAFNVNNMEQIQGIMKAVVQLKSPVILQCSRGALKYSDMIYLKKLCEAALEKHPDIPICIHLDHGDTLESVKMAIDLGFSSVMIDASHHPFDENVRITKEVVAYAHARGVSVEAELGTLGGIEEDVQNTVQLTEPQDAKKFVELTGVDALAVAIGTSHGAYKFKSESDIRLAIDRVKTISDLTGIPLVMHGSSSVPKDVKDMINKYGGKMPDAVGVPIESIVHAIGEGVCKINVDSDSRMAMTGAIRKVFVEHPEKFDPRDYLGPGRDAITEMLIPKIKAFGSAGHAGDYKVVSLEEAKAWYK
#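 Giardia FBPA (40 nM reagent) was preincubated 10 min at RT with compound (up to 57.5 uM final), then substrate plus GAPDH/TPI/NAD/arsenate coupling system with diaphorase/resazurin was added; resorufin fluorescence (525/598 nm) was read after 20 min.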
# Pf growth 48h: Primary qHTS for delayed death inhibitors of the malarial parasite plastid, 48 hour incubation | P. falciparum luciferase growth in erythrocytes, 48 h | Potency, µM (doses to about 28.7 µM), for the others: top-dose activity change, negative = inhibition, actives largely listed as inhibitors | 310,000 tested, 5.9% active | AID 504832, 2011; note: potency is the fitted concentration of half-maximal effect
#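 A one-generation exposure of luciferase-tagged malaria parasites in RPMI 1640/Albumax erythrocyte culture, 37 C and 5% CO2. Inhibition is inferred from decreased luminescence after adding detection reagent.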
# An asterisk follows results filed as active; i = inactive; ? = inconclusive; / = not tested or not shown; [ ] = remark or other dose. Unless noted, calls come from the whole dose curve; as a rule, active = well fitted curve in the direction sought with a large enough effect; inconclusive = small, poorly fitted or top-dose-only effect, or another doubt; inactive = no such curve, though single readings can be large; an effect the other way counts as inactive or inconclusive. % is set by controls: 0 for no effect and ±100 for the full control effect.
SMILES,Pf growth 96h,Sm TGR inh,HCMV inh,FBPA Giardia inh,Pf growth 48h
O=C(NC1CCCCC1)c1cc2c(cc1Cl)N1CCCCCC1=NS2(=O)=O,?,-0.7%,-96.8*,/,?
O=[N+]([O-])c1nccn1C1C=CC(O)C(CO)O1 (centres undefined),/,/,27.2,/,/
CC(C)(C)c1ccc(CC(=O)N2CCC2(C)C(=O)O)cc1 (centres undefined),/,/,-8.0,/,/
Cc1cccc(-c2nc(CS(=O)CC(=O)NCCc3ccc(Cl)cc3)c(C)o2)c1 (centres undefined),20.9%,?,-33.9,4.0%,14.3%
O=C(Cc1cccnc1)N1CC(=O)N2[C@@H](CO)[C@H](c3ccc(Br)cc3)[C@@H]2C1,/,/,-8.3,/,/
O=C(Nc1ccc(OC(F)F)cc1)c1cc(S(=O)(=O)N2CCOCC2)ccc1F,-19.2%,0.0%,0.7,/,-16.5%
COc1cccc(CNC(=O)C2CCC(=O)N(CCc3cccc(F)c3)C2)c1 (centres undefined),-0.4%,46.2%,?,/,8.9%
COc1ccc2c(c1)[C@@H](NS(C)(=O)=O)[C@H](C)[C@@H](c1ccccc1)N2Cc1cccc(F)c1,/,/,-8.8,/,/
CCOC(=O)Cc1csc(SC(C)C(=O)NC2CCCCC2C)n1 (centres undefined),0.8%,2.2%,-1.9,/,?
CN1OC(C)(CC(=O)NCc2ccccc2F)N=C1c1ccccc1Cl (centres undefined),/,/,0.7,/,/
COC(=O)c1ccc(CSc2ncnc3c2nnn3-c2ccc(F)cc2)o1,20.0%,1.3%,14.8,14.9%,1.04µM*
Cc1ccc(NC2=CC(=O)C(=O)c3ccccc32)c(C)c1,0.586µM*,-20.3%,-96.3*,/,0.828µM*
O=c1nc2ccccn2c2ccc(S(=O)(=O)N3CCCCC3)cc12,6.57µM*,-12.4%,-7.8,0.1%,5.86µM*
COc1ccccc1N1CCN(Cc2ccco2)CC1,-1.2%[5.75 µM],-32.3%,68.9,-5.6%,2.33µM*
Cn1nc(CC(=O)Nc2cccc3ncccc23)c2ccccc2c1=O,/,-1.2%,-66.6*,-16.4%,5.7%
COCCN1CC(C(=O)N2CCC(Oc3ccccc3OC)CC2)CCC1=O (centres undefined),9.3%,-14.8%,-12.4,5.4%,-14.7%
CCOc1ccc(-c2nnc(SCC(=O)NC3CC3)o2)cc1,?,-0.2%,-19.4,/,?
COCCn1c(C)cc(C(=O)COC(=O)/C=C/c2ccc(OC)cc2OC)c1C,/,/,10.2,/,/
COC(=O)[C@H]1C[C@H](O)CN1S(=O)(=O)c1ccc(Br)cc1F,/,/,18.9,/,/
CC(C)=C(NC(=O)c1ccccc1)C(=O)N1CCOCC1,/,3.8%,-22.8,9.5%,5.0%
COC(=O)c1ccc(C(=O)OC)c(NC(=O)CS(=O)(=O)Cc2ccccc2)c1,5.22µM*,-5.9%,-6.4,3.4%,5.8%
O=C(Cc1ccc(Cl)cc1)NC1CCCCCC1,32.2%,3.2%,13.5,5.2%,68.8%
COc1ccc(-c2csc3ncnc(Sc4nnnn4C)c23)cc1,/,/,-92.4*,/,/
COc1cc(OC)c(NC(=O)CS(=O)(=O)Cc2nc(-c3ccc(C)cc3)oc2C)cc1Cl,8.28µM*,?,-4.6,-13.4%,/
CCN(c1ccc(OC)cc1)c1ncnc2nc[nH]c12,?,-8.8%,-88.2*,-4.1%,-9.5%
CSc1sc(-c2ccnc(SCC(=O)C(C)(C)C)n2)c2c1C(=O)CC(C)(C)C2,4.65µM*,?,2.9,2.4%,?
CCc1c(O)nc(SCC(=O)N(CC)CC)[nH]c1=O,13.1µM*,/,20.4,-0.2%,?
O=C(O)CCc1ccc(-c2ccc(Cl)cc2)n1-c1cccc(C(F)(F)F)c1,/,25.1µM*,18.1,/,/

# Compound activity (PubChem)
